Among the data in PubChem BioAssay (Tox21) are Potency and outcome values, retold here.

The nature of assay [1]: qHTS assay to identify small molecule antagonists of the retinoid acid receptor (RAR) signaling pathway - cell viability counter screen (AID 1159551). Further: nearly all actives have a fitted effect of over 35% in size. Summed up: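 Luminescent ATP quantitation (CellTiter-Glo) gave cell viability in C3RL4 cells exposed to test chemicals for 6 h at 37 C alongside 1 uM final retinol.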
A short description of assay [2]: qHTS assay to identify small molecule antagonists of the retinoic acid receptor (RAR) signaling pathway (AID 1159552; further: nearly all actives have a fitted effect of over 50% in size; further: potency means the concentration at half of the fitted maximal effect). Summed up: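 Cells of the C3RL4 line were seeded, incubated overnight, then dosed with compounds in DMSO followed immediately by retinol (1 uM final). Six hours later luciferase detection reagent went in; signal was measured after 30 min at RT.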

A short description of assay [3]: qHTS assay to identify small molecule agonists of the retinoic acid receptor (RAR) signaling pathway (AID 1159553). In a few lines:
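Luminescence from a RARE-driven luciferase reporter in C3RL4 cells served as the read-out, measured after 30 min with detection reagent at room temperature. Compounds in DMSO were applied for 6 hr at 37 C following overnight seeding.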

Assay [4] can be described thus: qHTS assay to identify small molecule antagonists of the estrogen related receptor (ERR) signaling pathway - cell viability counter screen (AID 1224818). Further: series mostly up to about 46 µM. In a few lines: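 Multiplexed counter screen to separate cytotoxic compounds from true ERR modulators. ERR cells received DMSO-dissolved compounds after a 6 h pre-incubation, were exposed 17.5 h at 37 C, then assayed with CellTiter-Fluor fluorescence.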

Assay [5] is described as follows: qHTS assay to identify small molecule antagonists of the estrogen related receptor signaling pathway with the pleiotropic PPARgamma coactivator (PGC) cell viability counter screen (AID 1224822; further: series mostly up to about 46 µM). In a few lines: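 Cells: PGC/ERR, 2,000/well, 1536-well format. Pre-incubation 6 h, 37 C/5% CO2. Compound exposure 17.5 h, 37 C. Detection: CellTiter-Fluor, 30 min, fluorescence.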

Assay [6] is described as follows: qHTS assay to identify small molecule antagonists of the estrogen related receptor (ERR) signaling pathway from Tox21 library - cell viability counter screen (AID 1224834). Further: nearly all actives have a fitted effect of over 30% in size. Further: potency means the concentration at half of the fitted maximal effect. In a few lines: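 Fluorescence from CellTiter-Fluor gives the viability read-out, taken 30 min after reagent addition. Before that, ERR cells seeded 6 h earlier were incubated with compounds for 17.5 h at 37 C.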

The target in assay [7] is Luciferin 4-monooxygenase (Photinus pyralis) (UniProt P08659). The assay can be described thus: qHTS assay to identify small molecule inhibitors of firefly luciferase (AID 1224835). Further: nearly all actives have a fitted effect of over 25% in size. Further: potency means the concentration at half of the fitted maximal effect. Summed up: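 Biochemical qHTS: compounds run as interplate titrations against purified firefly enzyme, with D-luciferin and ATP each at its KM concentration. Light output recorded by CCD imaging.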
Luciferin 4-monooxygenase (Photinus pyralis), sequence (P08659 whole entry, looked up): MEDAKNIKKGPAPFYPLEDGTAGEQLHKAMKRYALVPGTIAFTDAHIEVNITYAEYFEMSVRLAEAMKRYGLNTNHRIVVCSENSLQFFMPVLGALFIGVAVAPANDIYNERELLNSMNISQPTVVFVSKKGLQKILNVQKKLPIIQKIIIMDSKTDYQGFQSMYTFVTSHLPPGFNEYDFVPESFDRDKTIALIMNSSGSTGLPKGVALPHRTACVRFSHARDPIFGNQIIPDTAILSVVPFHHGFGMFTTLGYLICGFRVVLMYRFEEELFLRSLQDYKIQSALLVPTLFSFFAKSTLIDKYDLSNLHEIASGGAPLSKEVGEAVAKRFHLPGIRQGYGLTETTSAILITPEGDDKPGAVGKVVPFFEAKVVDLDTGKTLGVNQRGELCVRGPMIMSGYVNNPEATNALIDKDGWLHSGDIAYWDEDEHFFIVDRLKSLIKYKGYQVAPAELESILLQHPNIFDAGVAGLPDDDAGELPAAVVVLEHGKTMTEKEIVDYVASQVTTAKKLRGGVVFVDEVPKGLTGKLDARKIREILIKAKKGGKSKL

A short description of assay [8]: qHTS assay to identify small molecule agonists of the constitutive androstane receptor (CAR) signaling pathway - cell viability counter screen (AID 1224836). Further: nearly all actives have a fitted effect of over 45% in size. Further: potency means the concentration at half of the fitted maximal effect. Summed up:
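HepG2-CYP2B6-hCAR, 2500 cells/well, 4 h pre-incubation; cpd 15 conc + PK11195 0.75 uM final; 23 h, 37 C/5% CO2; CellTiter-Fluor, fluorescence.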

The nature of assay [9]: qHTS assay to identify small molecule antagonists of the constitutive androstane receptor (CAR) signaling pathway - cell viability counter screen (AID 1224837). Further: nearly all actives have a fitted effect of over 45% in size. Further: potency means the concentration at half of the fitted maximal effect. Summed up: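 HepG2-CYP2B6-hCAR cells, 2500/well, 4 hr pre-incubation; compound titration, 15 conc.; CITCO 50 nM final; 23 hr, 37 C/5% CO2; CellTiter-Fluor, fluorescence intensity.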
Assay [10] addresses Nuclear receptor subfamily 1 group I member 3 (Homo sapiens) (UniProt Q14994). In words: qHTS assay to identify small molecule antagonists of the constitutive androstane receptor (CAR) signaling pathway (AID 1224838).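 Further: HepG2 cells stably expressing hCAR with CYP2B6 luciferase reporter stimulated by CITCO; nearly all actives have a fitted effect of over 40% in size.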 Further: potency means the concentration at half of the fitted maximal effect. Summed up:
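HepG2-CYP2B6-hCAR cells; 4 h pre-incubation; cpd (15 conc) + CITCO 50 nM final; 24 h, 37 C/5% CO2; ONE-Glo, luminescence.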

For assay [11] the target is unchanged. In words: qHTS assay to identify small molecule agonists of the constitutive androstane receptor (CAR) signaling pathway (AID 1224839). Further: nearly all actives have a fitted effect of over 15% in size. Further: potency means the concentration at half of the fitted maximal effect. Summed up:
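HepG2-CYP2B6-hCAR cells, 2500/well, 4 h pre-incubation; compounds 15 conc.; PK11195 0.75 uM final; 24 h, 37 C/5% CO2; ONE-Glo luciferase read.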

Assay [12] in a line: qHTS assay to identify small molecule antagonists of the estrogen related receptor signaling pathway with the pleiotropic PPARgamma coactivator (PGC) from Tox21 10K library - cell viability counter screen (AID 1224840; active means well fitted cell-killing curve with a large enough effect in the repeat runs, not every such curve was filed as active; further: nearly all actives have a fitted effect of over 40% in size; further: potency means the concentration at half of the fitted maximal effect). In a few lines: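 PGC/ERR cells, 2,000/well; 6 h pre-incubation 37 C/5% CO2; cpd in DMSO via pin tool; 17.5 h 37 C; CellTiter-Fluor, 30 min; fluorescence.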

Assay [13] in a line: qHTS assay to identify small molecule agonists of the RXR signaling pathway - cell viability counter screen (AID 1159529). Further: nearly all actives have a fitted effect of over 50% in size. Further: potency means the concentration at half of the fitted maximal effect. In a few lines: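 HEK 293T RXRa-bla cells, 2% CS-FBS; 5 h settle; cpd 16 h 37 C, 5% CO2; CellTiter-Glo 30 min RT, luminescence. Tetraoctyl ammonium bromide as positive control.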
In assay [14] the target is Thyrotropin receptor (Homo sapiens) (UniProt P16473). The assay can be described thus: qHTS assay to identify small molecule agonists of the thyroid stimulating hormone receptor (TSHR) signaling pathway (AID 1224843; calls by dose curve; further: nearly all actives have a fitted effect of over 45% in size). In a few lines: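 TSHR-HEK293 cells in agonist mode, 30 min room-temperature step, then cAMP measured by competitive HTRF (cAMP-d2 with anti-cAMP cryptate) after 1 h at room temperature. Tested at 15 concentrations in triplicate.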
Thyrotropin receptor (Homo sapiens), sequence (P16473 whole entry, looked up): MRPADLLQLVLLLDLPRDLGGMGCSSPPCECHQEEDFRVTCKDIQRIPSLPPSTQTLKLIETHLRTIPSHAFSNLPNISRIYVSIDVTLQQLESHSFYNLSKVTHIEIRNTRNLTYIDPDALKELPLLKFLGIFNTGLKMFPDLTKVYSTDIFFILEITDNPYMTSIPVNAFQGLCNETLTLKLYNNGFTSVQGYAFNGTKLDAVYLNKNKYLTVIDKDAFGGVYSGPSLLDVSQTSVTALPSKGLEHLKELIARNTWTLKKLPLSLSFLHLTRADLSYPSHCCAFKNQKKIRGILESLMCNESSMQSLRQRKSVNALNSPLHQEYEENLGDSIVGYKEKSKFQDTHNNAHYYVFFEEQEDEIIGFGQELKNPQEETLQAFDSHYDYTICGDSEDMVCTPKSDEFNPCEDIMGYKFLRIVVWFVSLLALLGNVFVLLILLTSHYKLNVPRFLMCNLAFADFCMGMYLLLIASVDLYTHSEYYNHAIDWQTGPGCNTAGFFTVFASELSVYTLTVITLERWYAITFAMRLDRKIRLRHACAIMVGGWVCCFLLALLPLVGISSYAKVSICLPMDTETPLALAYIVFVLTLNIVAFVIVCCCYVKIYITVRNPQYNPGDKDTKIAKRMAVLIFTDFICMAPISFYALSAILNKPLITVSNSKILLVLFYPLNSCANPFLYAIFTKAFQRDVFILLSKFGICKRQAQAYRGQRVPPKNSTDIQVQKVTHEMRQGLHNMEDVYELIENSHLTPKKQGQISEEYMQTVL

Assay [15] in a line: qHTS assay to identify small molecule antagonists of the estrogen related receptor (ERR) signaling pathway (AID 1224819; further: potency means the concentration at half of the fitted maximal effect; nearly all actives have a fitted effect of over 50% in size). Summed up: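 Seed ERR cells 2,000/well; rest 6 h at 37 C/5% CO2; pin compounds in DMSO; incubate 18 h at 37 C; add One-Glo; wait 30 min at room temperature; measure luminescence.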
The nature of assay [16]: qHTS assay to identify small molecule agonists of the estrogen related receptor (ERR) signaling pathway (AID 1224820). Summed up: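 Cells: ERR line from NTP, 2,000/well. Pre-incubation 6 h, 37 C/5% CO2. Compound (DMSO) pin transfer, 18 h 37 C. One-Glo, 30 min RT, luminescence.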
For assay [17], the system named is estrogen-related receptor alpha (ERRalpha) with PGC-1alpha coactivator, human. In words: qHTS assay to identify small molecule antagonists of the estrogen related receptor signaling pathway with the pleiotropic PPARgamma coactivator (PGC) (AID 1224821; calls by dose curve; further: nearly all actives have a fitted effect of over 50% in size; further: potency means the concentration at half of the fitted maximal effect). In a few lines: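 Luminescent read-out (One-Glo, 30 min at room temperature) following 18 h treatment of PGC/ERR cells at 37 C with compounds delivered in DMSO. Cells had settled 6 h at 37 C/5% CO2 before dosing.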

The nature of assay [18]: qHTS assay to identify small molecule agonists of the estrogen related receptor signaling pathway with the pleiotropic PPARgamma coactivator (PGC) (AID 1224823). Summed up:
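Steps: plate PGC/ERR cells at 2,000 cells/well; incubate 6 h, 37 C/5% CO2; pin-transfer compounds (DMSO); incubate 18 h, 37 C; add One-Glo; 30 min RT; read luminescence.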

Assay [19] in a line: qHTS assay to identify small molecule antagonists of the estrogen related receptor signaling pathway with the pleiotropic PPARgamma coactivator (PGC) from Tox21 10K library (AID 1224841; call rule not given here; further: potency means the concentration at half of the fitted maximal effect). Summed up:
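PGC/ERR cell line, 2,000 cells/well; 6 h pre-incubation 37 C/5% CO2; compounds (DMSO) pinned in; 18 h, 37 C; One-Glo, 30 min RT; luminescence.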

Assay [20] is described as follows: qHTS assay to identify small molecule agonists of the estrogen related receptor signaling pathway with the pleiotropic PPARgamma coactivator (PGC) from Tox21 10K library (AID 1224842). Further: nearly all actives have a fitted effect of over 15% in size. Summed up:
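PGC/ERR reporter cell line, 2,000 cells per well, incubated 6 h at 37 C before 23 nL compound in DMSO was added. After 18 h at 37 C, One-Glo luminescence read following 30 min at room temperature.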

Several values for one entry are separate records, joined by “and”; a condition that tells them apart may be missing. Identical values can stand only once. Results filed as inconclusive are left out. Activity calls are given as the source filed them. Unless noted, the call rests on the fitted dose curve; in most records, active means well fitted curve in the direction sought with a large enough effect in the repeat runs; inconclusive means weak or mixed curves; inactive means no such curve, though single readings can be large; an effect the other way counts as inactive or inconclusive.

Nuclear receptor subfamily 1 group I member 3 (Homo sapiens), sequence (Q14994 whole entry, looked up): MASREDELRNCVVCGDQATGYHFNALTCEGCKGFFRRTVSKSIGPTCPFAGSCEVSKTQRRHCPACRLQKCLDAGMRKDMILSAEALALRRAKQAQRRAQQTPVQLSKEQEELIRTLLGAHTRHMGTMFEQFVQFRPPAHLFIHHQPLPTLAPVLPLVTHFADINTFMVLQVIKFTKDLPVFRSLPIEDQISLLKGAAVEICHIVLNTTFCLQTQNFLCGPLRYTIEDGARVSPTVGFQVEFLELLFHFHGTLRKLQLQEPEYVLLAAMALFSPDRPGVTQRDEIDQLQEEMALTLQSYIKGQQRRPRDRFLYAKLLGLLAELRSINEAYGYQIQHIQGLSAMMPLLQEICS

Turning to `Cc1[nH]c(=O)c(C#N)cc1-c1ccncc1`, the Potency entry in [1], in assay [2], in assay [3], in assay [4], in [5] and in assay [6] was “inactive” throughout. In addition, the Potency result in [7], in assay [8], in assay [9], in assay [10], in [11] and in assay [12] was “inactive” in each case.
With `COc1cc([C@@H]2c3cc4c(cc3[C@H](O)[C@H]3COC(=O)[C@H]23)OCO4)cc(OC)c1OC`, the Potency entry in assay [13], in assay [1], in assay [3], in assay [7], in assay [8] and in assay [11] was “inactive” in each case. Further, the Potency entry in assay [12] and in assay [14] was “inactive” in each case. Also, the Potency in assay [10] was 48.5 nM (active) and 59.6 nM (active).
As for `Oc1ccc(O)cc1`, the Potency result in assay [13], in [3], in [4], in assay [5], in assay [7] and in assay [8] was “inactive” each time. For the same compound, the Potency result in [9], in assay [10] and in assay [12] was “inactive” throughout. Further, the Potency in assay [2] is 17.1 µM (active) and 24.3 µM (active) and 10.6 µM (active); in [11], 30.5 µM (active) and 34.4 µM (active).
As for `CC(=O)O[C@]1(C(C)=O)CC[C@H]2[C@@H]3C=C(Cl)C4=CC(=O)[C@@H]5C[C@@H]5[C@]4(C)[C@H]3CC[C@@]21C`, the Potency entry in assay [13], in [1], in [4], in assay [5], in [7] and in [8] was “inactive” each time. For the same compound, the Potency entry in [9], in assay [12] and in [14] was “inactive” each time.
As to `Cc1ncc[nH]1`, the Potency entry in assay [13], in [1], in assay [2], in assay [3], in [7] and in [8] was “inactive” in each case. For the same compound, the Potency entry in [9], in assay [12] and in [14] was “inactive” throughout.
Consider `CN(C)c1nc(N(C)C)nc(N(C)C)n1`, for which the Potency entry in assay [1], in [2], in [3], in [4], in assay [5] and in [6] was “inactive” each time. Besides, the Potency entry in assay [7], in [8], in assay [9], in [10], in assay [12] and in [14] was “inactive” throughout.
As for `Nc1ncn([C@@H]2O[C@H](CO)[C@@H](O)[C@H]2O)c(=O)n1`, the Potency entry in assay [13], in assay [1], in assay [7], in assay [10], in assay [11] and in [12] was “inactive” in each case. Besides, the Potency entry in assay [20] and in [14] was “inactive” each time. For the same compound, the Potency in assay [2] is 27.3 µM (active) and 29.8 µM (active); in assay [15], 619 nM (active); in assay [17], 3.1 µM (active); in assay [6] it was 2.17 µM (active) and 3.76 µM (active); in assay [8], 5.96 µM (active); in assay [9], 4.86 µM (active). The Potency in assay [19] was 2.73 µM (active) and 7.5 µM (active). The result in assay [16] and in assay [18] was inactive.
Consider `c1ccc2c(c1)Oc1ccccc1S2`, for which the Potency result in [13], in assay [1], in assay [8], in assay [9], in assay [10] and in [11] was “inactive” in each case. Moreover, the Potency entry in assay [12] and in [14] was “inactive” throughout. Moreover, the Potency in assay [7] is 72.1 µM (active).
Regarding `CCCCc1oc2ccccc2c1C(=O)c1cc(I)c(OCCN(CC)CC)c(I)c1`, the Potency is 12.4 µM (active) and 16.9 µM (active) in [13]; 48.9 µM (active) and 29.8 µM (active) in assay [6]; 43.6 µM (active) in assay [9]; 43.6 µM (active) in [12]. Further, the call in assay [16] and in assay [18] was inactive. Moreover, the Potency result in [17], in assay [7], in assay [19], in assay [20] and in [14] was “inactive” each time.
In the case of `CC1=CC2C3CC(C=C3C)C2C1` (stereo unspecified), the Potency result in [13], in [1], in [6], in [7], in [8] and in assay [9] was “inactive” in each case. Also, the Potency entry in assay [10], in assay [11], in assay [12], in assay [19], in assay [20] and in [14] was “inactive” each time.
